Screens (PubChem)
USP8 block: human USP8 deubiquitinase inhibition | purified USP8, Ub-rhodamine cleavage fluorescence, 30 min | inhibition, % at 20 µM | 47,000 compounds, 4.2% hits
USP7 block: human USP7 deubiquitinase inhibition; purified USP7, Ub-rhodamine cleavage fluorescence; 47,000 compounds, 0.3% hits; Q93009; inhibition, % at 20 µM; AID 1645854
UCHL1 block: blocks human UCHL1 ubiquitin-rhodamine cleavage. AID 1645859. P09936. inhibition, % at 20 µM. 47,000 compounds, 0.2% hits. purified UCHL1, Ub-rhodamine cleavage fluorescence
USP10 inh: inhibitors of human USP10 deubiquitinase | Q14694 | purified USP10, Ub-rhodamine fluorescence, 60 min | inhibition, % at 20 µM | 47,000 compounds, 1.1% hits | AID 1645856
Target sequence (Q14694 whole entry, looked up): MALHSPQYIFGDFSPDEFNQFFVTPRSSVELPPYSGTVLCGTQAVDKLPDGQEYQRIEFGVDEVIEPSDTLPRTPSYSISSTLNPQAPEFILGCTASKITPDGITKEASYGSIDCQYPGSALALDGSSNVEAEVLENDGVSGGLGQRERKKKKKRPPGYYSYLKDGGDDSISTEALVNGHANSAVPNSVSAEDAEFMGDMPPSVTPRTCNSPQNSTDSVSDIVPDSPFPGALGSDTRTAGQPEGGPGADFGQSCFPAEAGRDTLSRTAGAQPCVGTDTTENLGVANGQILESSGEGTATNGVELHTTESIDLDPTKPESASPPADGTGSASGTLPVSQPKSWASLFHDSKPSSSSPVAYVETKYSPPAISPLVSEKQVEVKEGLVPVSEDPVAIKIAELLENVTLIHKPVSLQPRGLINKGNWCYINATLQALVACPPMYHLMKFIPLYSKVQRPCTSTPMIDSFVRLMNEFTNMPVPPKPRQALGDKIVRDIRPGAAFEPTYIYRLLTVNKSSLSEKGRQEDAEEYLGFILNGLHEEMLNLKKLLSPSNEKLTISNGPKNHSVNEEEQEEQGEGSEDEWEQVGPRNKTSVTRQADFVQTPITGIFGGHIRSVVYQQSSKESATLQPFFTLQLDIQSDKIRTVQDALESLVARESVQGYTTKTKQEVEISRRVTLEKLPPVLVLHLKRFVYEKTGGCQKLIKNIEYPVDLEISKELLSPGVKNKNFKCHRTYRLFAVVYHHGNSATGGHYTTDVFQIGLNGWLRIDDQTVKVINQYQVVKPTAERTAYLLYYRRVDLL
Large screens that a line does not name were inactive. Sampled rows, rich in hits. Any-hit rate of the full collection: about 4.6%. No stated cut-off is given here; in the data, active means inhibition above about 30%; inactive means the rest.

Nc1c(-c2ccc(Cl)cc2)cnc2nc(Sc3ncc(C(F)(F)F)cc3Cl)nn12	USP8 block 35.3
COc1ccc(OCCCC(=O)Nc2ccccc2-c2nc3ccccc3[nH]2)cc1	USP8 block 35.2
O=C(CCc1ccc(S(=O)(=O)N2CCOCC2)cc1)NC(c1ccccc1)c1ccccc1	none
COC[C@H]1CCCN1C(=O)CC[C@H]1CNC(=O)[C@@H]2[C@@H](CCN2Cc2csnn2)N1C	USP8 block 31
CC(Oc1ccccc1)c1nc2ccccc2n1CC(=O)N1CCc2ccccc21 (stereo not given)	none
COc1ccc(NC(=O)Cn2c(=O)n(C3CCCC3)c(=O)c3cc(OC)c(OC)cc32)cc1OC	none
CCOc1cc2c(cc1OCC)C(c1ccc(OC)cc1)N(c1ccc(OC)c(Cl)c1)C(=O)C2 (stereo not given)	USP8 block 35.6
Cc1nc(C2CN(Cc3ccc4c(c3)OCCO4)CCO2)cc(=O)[nH]1 (stereo not given)	none
CSCCC(NC(=O)c1ccccc1)c1nc2ccccc2n1CC(=O)Nc1ccccc1 (stereo not given)	USP8 block 46.5, USP10 inh 40.8
Cc1ccc(NC(=O)Cc2nnc3c(-c4nc(C5CC5)no4)cccn23)cc1	USP8 block 97.2, USP7 block 57.9, UCHL1 block 59.2, USP10 inh 48.3
COC(=O)c1ccc(OCC2c3cc(OC)c(OC)cc3CCN2C(=O)Cc2ccc(F)cc2)cc1 (stereo not given)	USP8 block 36.1
Cc1nc2c(c(=O)[nH]1)CCN(Cc1cc(C)n(-c3cccnc3)c1C)C2	none
O=C(NCCc1nc2ccccc2n1CCCOc1ccccc1Cl)C1CCCCC1	USP8 block 74.3, USP10 inh 30.8
CCCCCCC(C)/C=C(C)/C=C/C(=O)N[C@H]1CC2(O[C@H]1O)[C@@H]1O[C@@H]1C(=O)[C@@H]1O[C@@H]12 (stereo not given in full)	none
Cn1cc(C(=O)Nc2cccnc2)c2nn(-c3ccccc3)c(=O)c-2c1	USP8 block 30.6
Cc1cccc(C(=O)OCC(=O)Nc2ccc3[nH]c(=O)[nH]c3c2)c1	USP8 block 52
COc1ccccc1OCc1nnc(SCC(=O)c2ccc(F)cc2)n1C	none
Cc1c(C)n(-c2ccccc2)c2ncn(CC(=O)NCc3ccccc3F)c(=O)c12	USP8 block 33.7
O=C(c1cc(-c2ccccn2)nc2ccccc12)N1CCSCC1	none
COc1ccc(S(=O)(=O)N2CCN(C(=O)c3cnc4ccccc4n3)CC2)cc1OC	USP8 block 61.3
O=C(NCCc1ccc(C(F)(F)F)cc1)C1(c2ccccc2)CC1	none
Cc1nc(C2CCN(C(=O)c3ccc(N)nc3)CC2)nc2c1CCCN2C	none
CSCC[C@H](NC(=O)c1ccc(NC(C)=O)cc1)c1nnc2ccccn12	none
O=C(CN(Cc1ccccc1)S(=O)(=O)c1ccc(Cl)cc1)Nc1ccc(N2CCOCC2)cc1	USP8 block 37
Cc1ccc(C(=O)Nc2cc3c4c(c2)CC(=O)N4CCC3)cc1C	USP8 block 30
COc1ccc2cc3c(nc2c1)OC(=O)N(Cc1ccc(F)cc1)C3	none
CC(OC(=O)c1ccc(NS(=O)(=O)c2ccc3c(c2)OCCO3)cc1)C(=O)Nc1cccc2ccccc12 (stereo not given)	none
COc1ccc(C(=O)Nc2ccccc2C(=O)NC(Cc2ccc(O)cc2)C(=O)NNC(=O)Cc2ccc(OC)c(OC)c2)cc1 (stereo not given)	USP10 inh 66.6
COc1ccc(N2CCN(CCCNC(=O)c3cc(Nc4ccc(C)c(C)c4)nc4ccccc34)CC2)cc1	none
Cc1ccc(C(=O)NC(C)c2nc3ccccc3n2CC(=O)N2CCc3ccccc32)cc1 (stereo not given)	USP8 block 63.0
COc1ccc(CN2CC[C@@H]3[C@H]2C(=O)NC[C@H](CCC(=O)NCc2cccnc2)N3C)cc1	USP8 block 63
CN1CCN(c2nc(NCCN3CCCCC3)nc3c2cnn3C)CC1	none
Cc1cccc(-c2ccc(CC3(C(N)=O)CCN(C(=O)Cc4cccc(F)c4)CC3)cc2)c1	none
O=C(c1ccncc1)N1CCC2(CC1)CC1(CO2)Nc2ccccc2-n2cccc21 (stereo not given)	USP8 block 71.0
CC(=O)Nc1ccc(NC(=O)Nc2ccc(F)cc2)cc1	none
O=C(Nc1ccnn1Cc1ccncc1)c1cccnc1SC(F)F	none
COc1cccc(C(=O)N2CCC(c3[nH]nc4nccnc34)CC2)c1	none
Fc1ccc(Oc2nc(CN3CCOCC3)nc3sc4c(c23)CCCC4)c(Cl)c1	none
O=C(NCc1ccc2c(c1)OCO2)c1[nH]nc2c1CCc1ccccc1-2	USP8 block 41.0
CSc1ccccc1NC(=O)c1nnn2cc(C)[nH]c(=O)c12	none
O=C(O)CCCCc1cc(O)cc(O)c1	none
COc1ccc(-c2cc(-c3nnc(COC(=O)CC4CCCC4)o3)c3ccccc3n2)cc1OC	USP8 block 64.2
COc1ccc(NC(=O)Cc2cc(OC)c(OC)c(OC)c2)cc1S(=O)(=O)Nc1ccc(Br)cc1	none
COc1cccc(NC(=O)Cn2cnc3c(c(C)c(C)n3-c3ccccc3)c2=O)c1	none
CC(C)N1CC2CN(C(=O)CN3CCOCC3)CCN2Cc2ccccc21 (stereo not given)	none
COC(=O)c1ccc(N2CCN(C(C)=O)CC2)c(NC(=O)c2ccc(OCc3ccccc3)cc2)c1	none
CN1CCN(CC(O)Cn2c(N3CCOCC3)nc3c2c(=O)n(C)c(=O)n3C)CC1 (stereo not given)	none
N#Cc1c(-c2ccc(F)cc2)c2c([nH]c1=O)-c1ccccc1OC2	USP8 block 65.1
COC(=O)c1ccc(CNC(=O)c2ccc3c(c2)OCCO3)cc1	none
COc1ccc(-c2nc3n(n2)C(CC(=O)Nc2cccc4ccccc24)C(=O)N3)cc1 (stereo not given)	USP8 block 51.4, USP10 inh 40.5
CN1[C@@H](CCC(=O)N2CCN(c3ccccn3)CC2)CNC(=O)[C@H]2NCC[C@H]21	none
CC1(O)CC(=O)c2c(cc3cc(O)cc(O)c3c2O)C1 (stereo not given)	USP8 block 70.1, USP7 block 94.5, UCHL1 block 92.9, USP10 inh 79.2
CCOC(=O)c1ccc(NC(=O)Cn2c(=O)n(-c3ccc(CC(=O)NCc4ccco4)cc3)c(=O)c3ccccc32)cc1	USP8 block 58.3, USP10 inh 33.3
O=C(COc1cccc2ccc(N3CCC(Cc4ccccc4)CC3)nc12)Nc1cccc(Cl)c1	USP8 block 84.2
O=C(Nc1ccc(OCc2ccccc2)cc1)NC1Cc2ccccc2C1	none
COCCN1C[C@H]2COc3ccccc3[C@H]2N(C(=O)c2ccc(C)cc2)CCC1=O	none
O=C(NCc1ccc2c(c1)OCO2)c1cc(-c2cc(Cl)ccc2O)n[nH]1	USP8 block 50.4
CCOc1ccc2cc3c(nc2c1)OC(=O)N(Cc1ccc(OC)cc1)C3	USP8 block 77.3
COc1ccc(OC)c(NC(=O)CN2c3ccccc3S(=O)(=O)c3ccccc32)c1	none
O=C(c1ccco1)N1CCC2(CC1)CC1(CO2)Nc2ccccc2-n2cccc21 (stereo not given)	USP8 block 67.5
COc1ccc2cc3c(nc2c1)OC(=O)N(CCc1cccc(F)c1)C3	USP8 block 34.6
O=C(CCCCn1c(=O)c2ccccc2n(CC(=O)Nc2ccc(F)c(Cl)c2)c1=O)NCc1ccco1	USP8 block 59.4
O=C(CC1=NS(=O)(=O)c2ccccc2N1)Nc1cccc(F)c1	none
CCc1nc(-c2cccc(NC(=O)C3CC(=O)N(c4ccc(C)c(C)c4)C3)c2)no1 (stereo not given)	USP8 block 39
